Source: PubChem (National Center for Advancing Translational Sciences (NCATS))
Sampled rows, rich in hits. Any-hit rate of the full collection: about 7.3%.
SNCA expr inhib: inhibitors of alpha-synuclein (SNCA) gene expression | 140,000 tested, 0.17% active | HEK-293 SNCA-luciferase knock-in, luminescence, 24 h | Potency, µM (series often up to 57.2 µM), actives largely listed as inhibitors; further: nearly all actives have a fitted effect of over 45% in size
FLuc inh: blocks purified firefly luciferase enzyme activity. purified P. pyralis luciferase, luminescence, biochemical. 76,000 tested, 2.5% active. AID 1347043. P08659. Potency, µM (series often up to 115 µM), actives largely listed as inhibitors; further: nearly all actives have a fitted effect of over 65% in size
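Inhibitors were tested against purified firefly luciferase in a biochemical, low-substrate format (both substrates at 10uM) and luminescence measured with a CCD imager.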
SNCA viab count: counter-screen for SNCA expression inhibitors: cell viability | 150,000 tested, 0.12% active | HEK-293-SNCA-luc viability, GF-AFC fluorescence, 24 h | AID 1671193 | Potency, µM (titrated, usually from 57.1 µM), hits mostly cytotoxic; further: nearly all actives have a fitted effect of over 30% in size
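HEK-293-SNCA-luc cells (1500/well) plated 24 h, then exposed 24 h to a dilution series; GF-AFC added 30 min at 37C, fluorescence 405/540 nm; normalised to medium-only and DMSO wells, Hill fit.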
3T3 cytotox: NIH 3T3 cell cytotoxicity; NIH 3T3 viability, CellTiter-Glo ATP luminescence, 48-72 h; Potency, µM (highest dose often 96.7 µM), most hits filed as inhibitors; 94,000 tested, 4.3% active; AID 1345082; further: nearly all actives have a fitted effect of over 55% in size
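Cells were seeded at 400 per well, treated with pin-transferred compound, and kept 48 or 72 hr at 37 °C before CellTiter-Glo addition and luminescence imaging of cellular ATP.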
IP6K1 inhibitor: IP6K1 kinase inhibition; IP6K1 kinase, ADP-Glo luminescence, 2 h; active compounds read low; Q92551; AID 1645851; 140,000 tested, 0.81% active; activity change, % (series mostly up to about 58 µM); in the data active means activity change below about -25%
Target sequence (Q92551 whole entry, looked up): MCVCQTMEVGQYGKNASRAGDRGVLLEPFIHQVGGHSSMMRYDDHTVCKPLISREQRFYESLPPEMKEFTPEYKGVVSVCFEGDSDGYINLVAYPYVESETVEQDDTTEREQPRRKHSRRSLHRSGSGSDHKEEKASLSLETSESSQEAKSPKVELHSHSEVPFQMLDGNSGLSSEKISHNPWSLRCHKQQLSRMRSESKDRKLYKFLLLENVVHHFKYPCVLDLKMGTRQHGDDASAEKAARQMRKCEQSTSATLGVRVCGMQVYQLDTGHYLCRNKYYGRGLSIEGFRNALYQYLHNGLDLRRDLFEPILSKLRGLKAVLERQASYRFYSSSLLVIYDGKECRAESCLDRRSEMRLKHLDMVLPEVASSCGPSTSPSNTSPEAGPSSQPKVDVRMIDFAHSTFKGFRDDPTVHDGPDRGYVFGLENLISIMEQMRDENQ
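ADP-Glo luminescence measures ADP made by human IP6K1 during a 2 h RT reaction with ATP/IP6 (mix at 1.3 mM/130 uM); top library doses 57.5 and 19.1 uM final.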
HEK293 tox: HEK 293 cell cytotoxicity | 94,000 tested, 6.6% active | HEK 293 viability, ATP luminescence (CellTiter-Glo), 48-72 h | Potency, µM (doses to about 115 µM), most hits filed as inhibitors; further: nearly all actives have a fitted effect of over 60% in size
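Viability of HEK 293 cells, plated at 250 cells/well, was judged by cellular ATP after compound treatment for 48 or 72 hr. Luminescence was imaged 10 min after CellTiter-Glo addition at room temperature.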
Large screens that a line does not name were inactive. Unless noted, the call rests on the fitted dose curve; in most records, active means well fitted curve in the direction sought with a large enough effect; inconclusive means small, poorly fitted or top-dose-only effect, or another doubt; inactive means no such curve, though single readings can be large; an effect the other way counts as inactive or inconclusive.

O=C1c2cnc(-c3ccc(CO)cc3)nc2OCCN1Cc1ccc(F)cc1F	FLuc inh inconclusive, SNCA viab count inconclusive, 3T3 cytotox inconclusive, HEK293 tox 89µM
CCS(=O)(=O)N1CCN(c2ccc(Nc3ncc(C(N)=O)c(NC4CC4)n3)cc2)CC1	none (no result: SNCA expr inhib, FLuc inh, 3T3 cytotox, HEK293 tox)
CN(C)c1ccc2ncc(Nc3ccccc3-c3ccccc3)n2n1	FLuc inh inconclusive, 3T3 cytotox 28µM, HEK293 tox 63µM
COC(=O)c1ccc(Nc2nc(-c3ccc(C)cc3)nc3ccccc23)cc1	none (no result: FLuc inh, 3T3 cytotox, HEK293 tox)
Cc1c(NC(=O)Cc2ccc(F)cc2)cccc1-c1nc2cccnc2s1	SNCA viab count inconclusive (no result: FLuc inh, 3T3 cytotox, HEK293 tox)
CC1Oc2ccc(NC(=O)c3c(F)cccc3F)cc2CN(Cc2ccc(Cl)cc2)C1=O (configuration not stated)	3T3 cytotox inconclusive, HEK293 tox 15.8µM
CCN1CC(C(=O)N2CCN(CCOc3ccccc3)CC2)CC1=O (configuration not stated)	none
COc1cccc(-c2cn3cc(C(=O)NCCc4ccc(Cl)cc4)nc3s2)c1	SNCA viab count inconclusive, HEK293 tox 32µM (no result: FLuc inh)
Cc1ccc(C2Cn3nnc(C(=O)N4CCN(C(=O)c5cccc(Cl)c5)CC4)c3CO2)cc1 (configuration not stated)	3T3 cytotox inconclusive, HEK293 tox 32µM
COC(=O)C1=CN(CC(=O)Nc2ccccc2C(F)(F)F)S(=O)(=O)N=C1C	none
COc1ccc(CC(=O)NC2CCCc3c2[nH]c2ccccc32)cc1OC (configuration not stated)	SNCA expr inhib inconclusive, 3T3 cytotox inconclusive, HEK293 tox 35µM
CC(=O)N1CCCC1C(=O)N1CCC(N2Cc3ccccc3C2=O)CC1 (configuration not stated)	none (no result: FLuc inh)
O=C(NCc1ccccc1F)c1ccc2c(c1)CNCCO2	none
CC(C)CNc1ccc2c(n1)C(C)(C(=O)NCc1cccnc1)CN(Cc1ccccc1)C2 (configuration not stated)	3T3 cytotox inconclusive, HEK293 tox inconclusive
COc1cccc(CC(=O)N2CCC(Cc3nc(-c4ccncc4)n[nH]3)C2)c1 (configuration not stated)	SNCA expr inhib inconclusive, 3T3 cytotox inconclusive, HEK293 tox 13µM
CNC(=O)[C@@H](Cc1ccccc1)N1CCC[C@H]1C(=O)NC1CC1	none
O=C(CCc1ccnc(N2CCOCC2)c1)Nc1ccc2c(c1)OCO2	FLuc inh 35µM
COc1ccc(C(=O)Nc2ccc([C@H]3OCC(=O)N(C)[C@@H]3CO)cc2)cc1	FLuc inh 71µM
Cc1cc(F)ccc1NC(=O)c1cc(-c2ccc[nH]2)n[nH]1	FLuc inh 40µM, HEK293 tox inconclusive
C[C@@H]1C(=O)O[C@H]2[C@H]1CC[C@@]1(C)Cc3sc(NC(=O)c4ccc(F)c(Cl)c4)nc3[C@@H](C)[C@H]21	HEK293 tox inconclusive
Cc1cc(Nc2cc(N3CCN(C)CC3)nc(C=Cc3ccccc3)n2)n[nH]1	SNCA viab count inconclusive (no result: FLuc inh, 3T3 cytotox, IP6K1 inhibitor, HEK293 tox)
CCOCC(=O)Nc1nn(-c2ccc(F)cc2)c2cccc(N3CCOC3=O)c12	FLuc inh 35µM, HEK293 tox inconclusive
CC(C)(C)NC(=O)Cn1ccn2nc(-c3ccc(F)cc3)c(CO)c2c1=O	none
O=C(C1CCCN1C(=O)c1cccc(-c2cccnc2)c1)N1CCOCC1 (configuration not stated)	none (no result: SNCA expr inhib, FLuc inh, SNCA viab count)
Cc1ccc(C2Cn3nnc(C(=O)N4CCN(C(=O)c5cccc(C)c5)CC4)c3CO2)cc1 (configuration not stated)	SNCA expr inhib inconclusive, SNCA viab count inconclusive, 3T3 cytotox inconclusive, HEK293 tox 45µM
CN1Cc2cccn2CC1CNC(=O)c1ccnn1C (configuration not stated)	SNCA expr inhib inconclusive
O=C(CCc1ccnc(N2CCOCC2)c1)NCc1cnccn1	SNCA viab count inconclusive
O=C(Nc1ccc(-c2nnc3n2CCCC3)cc1)c1ccc(Cl)cc1	none
